Values joined by “and” are separate entries in the source; they are usually repeats but may differ in a detail not shown here. Equal entries are not always repeated. Hit rate of the full screen: of about 220,000 compounds, about 8,200 (3.7%) were called active. This is one part of a sample in which actives are shown more often than they occur.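 The calls were made as follows: active = compounds that reduced the stress-induced luciferase reporter signal by more than about 70% of percent inhibition (limit read from the data); inactive = the rest.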 A structure can be active in one record and inactive in another.

By inhibition is commonly meant the change of the read-out against control, counted positive when it falls.

The test in a line: inhibitors of CHOP promoter induction, primary screen, cell-based, unfolded protein response, luciferase reporter (AID 2732).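 Also: 0% = tunicamycin plus vehicle and 100% = wells without tunicamycin.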 The following applies: CHO-K1 CHOP-promoter luciferase, tunicamycin-induced, 15-18 h; at 10 µM; stronger effect = higher value. For orientation: A reporter such as luciferase makes a cellular process visible.
`CCOC(=O)c1ccc(N2C(=O)CC(N(C)Cc3ccccc3)C2=O)cc1` (centres undefined): the inhibition is 40.7% (inactive).
Consider `Cc1cnc(NC(=O)CSc2c(Cl)cccc2Cl)s1`, for which the inhibition was 74.4% (active).
As for `CSc1nc(C)cc(SC(C(C)=O)C(=O)Nc2ccccc2)n1` (centres undefined), the figure is 9.45% (inactive).
For the compound `Cn1c(SCC(=O)c2ccc(F)cc2)nnc1-c1ccccn1`, the inhibition was 6.32% (inactive).
For `Cc1ccc(C)c2c1cc(C)c1nnc(SCC(=O)Nc3cccc(C(=O)O)c3)n12`, the inhibition was -9.73% (inactive).
As for `CCOc1ccc2nc(SC(CC)C(=O)Nc3cc(C)on3)sc2c1` (centres undefined), the figure is 27.5% (inactive); as for `CC1CCN(CCC(=O)Nc2ccccc2)CC1`, -9.3% (inactive); as for `CCn1c2ccccc2c2cc(CC(N)=O)ccc21`, 17.4% (inactive).
On to `COC(=O)C(C)Sc1nc2c(c(=O)n(C)c(=O)n2C)n1Cc1cccc(C)c1` (centres undefined), for which the inhibition was 11.8% (inactive).
As for `CN=C1C=C/C(=N/N=c2\ccn(O)cc2C)C=C1C`, the figure is -15.3% (inactive).
Turning to `O=C(Nc1nnc(COc2ccccc2)s1)Nc1ccccc1F`, the inhibition was 96.7% (active).
As for `CCc1ccnc(NS(=O)(=O)c2ccc3c(c2)OCCO3)c1`, the figure is 16.7% (inactive).
With `CCOc1ccc(-n2cnc3c(=O)[nH]c(N)nc32)cc1` the figure was 8.78% (inactive).
With `CSc1nc(-c2ccco2)nn1C(=O)CCc1ccccc1` the figure was 37.2% (inactive); with `Cc1cc(N2CCN(C)CC2)nc2ccc(NC(=S)N3CCOCC3)cc12`, 2.29% (inactive); with `Nc1ccc(N=Nc2ccccc2Cl)c(N)n1`, -4.49% (inactive).
Consider `O=C(COc1ccccc1F)NC1CC1`, for which the inhibition was 40% (inactive).
With `COc1ccc(NC(=S)NCCNC(C)=O)cc1`, the inhibition is -5.59% (inactive).
On to `CN(C)/C=C(/C(=O)c1ccc(Cl)c(Cl)c1)c1nnnn1-c1ccccc1`, for which the inhibition is -4.76% (inactive).
As for `CC1=CC(C)(C)NC(=S)N1NC(=O)c1ccccc1Cl`, the figure is -2.87% (inactive); as for `Cc1ccc(Nc2nc(N)nc(CSc3nnc(C)s3)n2)cc1`, -43.6% (inactive); as for `Cc1cc(NC(=O)CN2CCCC(C)C2)n(-c2nc3ccccc3s2)n1` (centres undefined), 52.1% (inactive).
With `CCOC(=O)Cc1cc(=O)[nH]c(/N=C(\N)Nc2ccc(OC)cc2)n1` the figure was -6.01% (inactive); with `CC(C)COC(=O)n1c(=O)oc2ccc(S(=O)(=O)N3CCCCC3)cc21`, 11.3% (inactive); with `O=c1[nH]c2cccnc2n1-c1ccc([N+](=O)[O-])cc1`, 16.2% (inactive).
Turning to `CN(C)NC(=O)c1csnc1-c1c(Cl)cccc1Cl`, the inhibition is -5.93% (inactive).
In the case of `Oc1c(Br)cc(/C=N/NC(=S)NCC2CCCO2)cc1Br` (centres undefined), the inhibition was 22.4% (inactive).
With `Cc1cc(C(=O)Nc2c(C)nn(Cc3ccccc3)c2C)on1` the figure was 11.6% (inactive); with `Cc1nnc2n1N=C(c1ccc3c(c1)NC(=O)CO3)CS2`, 8.13% (inactive); with `CCc1ccc2nc3sc(C(=O)Nc4nnc(CC)s4)c(N)c3cc2c1`, 76.2% (active).
As to `CCn1c(SCC(=O)N/N=C/c2ccccc2OCC(=O)O)nnc1-c1ccc(C(C)(C)C)cc1`, the inhibition is 4.75% (inactive).
As to `CN(C)S(=O)(=O)c1ccc(NC(=O)COC(=O)c2n[nH]c3ccccc23)cc1`, the inhibition was 22.3% (inactive).
Take `CC(=O)N1CC[n+]2c(-c3ccc([N+](=O)[O-])cc3)csc21`: the inhibition is -3.95% (inactive).
With `O=C(c1ccc(CN2CCOCC2)cc1)N1CCN(c2ccccc2F)CC1` the figure was -5.7% (inactive); with `CNC(=O)c1ccsc1NC(=O)c1ccc(S(=O)(=O)N2CCc3ccccc32)cc1`, 37.3% (inactive); with `Cc1cccc(OP(=O)(Nc2c(C)n(C)n(-c3ccccc3)c2=O)Oc2cccc(C)c2)c1`, 71.4% (active).
With `C[C@@H](NC(=O)OC(C)(C)C)c1nnc(S(=O)(=O)Cc2ccccc2)o1` the figure was 86.2% (active); with `O=C(Nc1ncc2c(n1)CC(c1ccco1)CC2=O)c1ccc(Cl)cc1` (centres undefined), 33.8% (inactive); with `O=S(=O)(NC(=S)Nc1ccccc1)c1ccc(F)cc1`, -27.1% (inactive).
For the compound `CC(=O)Nc1ccc(C(=O)/C=C/c2ccc[nH]2)cc1`, the inhibition was -14.3% (inactive).
With `CCCSc1ncccc1C(=O)O` the figure was -2.65% (inactive); with `O=C(Nc1cc(C(F)(F)F)ccc1Cl)C(=O)N1CCCCC1`, 23.6% (inactive).
As for `Nc1nc(SCCOc2ccccc2)n[nH]1`, the figure is -32% (inactive).
With `O=C(c1cc(-c2ccc(O)cc2)on1)N1CCCc2ccccc21` the figure was 40.4% (inactive); with `FC(F)(F)c1ccc(-n2cn[nH]c2=S)cc1`, 9.71% (inactive); with `Cc1sc2nc(COC(=O)C(NC(=O)c3ccc(Cl)cc3Cl)C(C)C)[nH]c(=O)c2c1C` (centres undefined), 95.4% (active).
Turning to `C/C(=N/Nc1nc(-c2ccccc2)c(CC(=O)O)s1)c1ccccc1`, the inhibition is -18.2% (inactive).
`C=CCn1c(SCc2c(C)noc2C)nc2sc3c(c2c1=O)CCC(C)C3` (centres undefined): the inhibition is 25.9% (inactive).
Take `CCC(=O)c1ccc(OCC(O)CN2CCN(c3cccc(C(F)(F)F)c3)CC2)cc1` (centres undefined): the inhibition is 84.2% (active).
As for `Cc1cc(NC(=O)CSc2nc(C(C)C)nc3sc4c(c23)CCC(C)C4)no1` (centres undefined), the figure is 78.5% (active); as for `COc1ccc(CNC(=O)C(Cc2ccccc2)n2cccc2)cc1` (centres undefined), 9.45% (inactive).
Take `Cc1onc(-c2c(Cl)cccc2Cl)c1C(=O)NNC(=O)c1c(-c2c(Cl)cccc2Cl)noc1C`: the inhibition is -2.75% (inactive).
As for `Cc1ccc2nc(-c3ccccc3)cc(C(=O)O)c2c1`, the inhibition was -1.51% (inactive).
With `Cc1cc(C)cc(N(CC(=O)NCC2CCCO2)S(=O)(=O)c2c(C)noc2C)c1` (centres undefined) the figure was 23.4% (inactive); with `CC12CCC(C(=O)N3CCN(c4ncccn4)CC3)(c3nc4ccccc4nc31)C2(C)C` (centres undefined), 81.3% (active).
With `Cc1ccc(C(=O)N/C(=C\c2ccco2)C(=O)NC2CCS(=O)(=O)C2)cc1` (centres undefined), the inhibition is 10.1% (inactive).
In the case of `COC(C[C@@H](O)[C@H](C)[C@H](O)COCc1ccccc1)OC`, the inhibition was 0.72% (inactive).
With `CCCCCC(O)c1cccc(OCc2ccc3ccccc3n2)c1` (centres undefined) the figure was 88.4% (active) and -8.07% (inactive); with `CCCN(c1ccc(C)cc1)c1nc(=O)c2cccnc2s1`, 12.3% (inactive).
With `COc1cc(SC)ccc1C(=O)Nc1cc(C)ccn1` the figure was 37.2% (inactive); with `NNC(=O)COc1ccc(C2SCCS2)cc1`, 18.6% (inactive); with `NC(=O)c1ccc(CN2CCC(Cc3ccccc3)CC2)cc1`, -9.98% (inactive).
As for `C=CCNC(=O)c1sc(SC)cc1-c1ccc(Cl)cc1`, the inhibition is 72.1% (active).
As for `CCOc1ccc(/C=N/NC(=O)CSc2ccccn2)cc1O`, the figure is 3.02% (inactive); as for `CN(C(=O)CSc1nncc2ccccc12)C1CCCCC1`, 4.17% (inactive); as for `CCc1ccc(NC(=O)CS(=O)CC(=O)NCCCc2ccccc2)cc1` (centres undefined), 75.9% (active).
For the compound `CC(C)(C)NC(=O)NCc1ccco1`, the inhibition was 6.03% (inactive).
As for `CCc1cc(C(=O)OC)c(NC(=O)CC2Sc3ccc(C(F)(F)F)cc3NC2=O)s1` (centres undefined), the figure is 72.2% (active).
As to `CN1CCN(c2ccc(CNS(=O)(=O)c3cccc(F)c3)cc2)CC1`, the inhibition was 9.01% (inactive).
Take `S=C(NCc1cccnc1)Nc1ccc(Cl)cc1Cl`: the inhibition is 2.87% (inactive).
On to `CCOC(=O)C(C)Sc1nc2ccccc2c(=O)n1CC1CCCCC1` (centres undefined), for which the inhibition was 99.3% (active).
As for `COc1ccc(-c2noc(-c3ccc(C)cc3)n2)cc1`, the figure is 20.8% (inactive).
With `CCCCNC(=O)CCn1c(=S)[nH]c2cc3c(cc2c1=O)OCO3`, the inhibition is 55% (inactive).
In the case of `CC1=C(C)CC2C(=O)N(c3cccc4ccccc34)C(=O)C2C1` (centres undefined), the inhibition was 19.9% (inactive).
As to `CC(=O)Nc1nc2c(s1)C(=O)NCC(C)(C)C2`, the inhibition was 12.8% (inactive).
With `CCC1(CC)Cc2ccccc2-c2nc3ccccc3c(=O)n21` the figure was 16.7% (inactive); with `CCN1CCN(c2nc(Nc3cccc(F)c3)nc(N)c2[N+](=O)[O-])CC1`, 3.99% (inactive); with `CC(C)Cc1nc(Nc2ccc(S(=O)(=O)N3CCCC3)cc2)c2nnn(Cc3ccccc3)c2n1`, 27.2% (inactive).
With `CCCc1c(C(=O)O)cnn1-c1ccc(Cl)cc1` the figure was -2.68% (inactive); with `Cc1cccc(N(C)C(=O)c2cc3c(=O)[nH]c4ccc(C)cc4c3s2)c1`, 80.4% (active); with `COc1ccccc1N1CCN(C(=O)CSc2ncnc3c2cnn3-c2ccc(C)c(C)c2)CC1`, -4.74% (inactive).
`CN(C)S(=O)(=O)c1cccc(-c2nn(-c3ccccc3)cc2/C=C2\SC(=S)N(CC(=O)O)C2=O)c1`: the inhibition was 4.39% (inactive).
Regarding `O=C(Nc1cccc(-c2nc3ccccc3[nH]2)c1)c1ccc(C(=O)Nc2cccc(-c3nc4ccccc4[nH]3)c2)cc1`, the inhibition is -38.4% (inactive).
With `CCCCC(CC)CNC(=O)CCCCn1c(=O)[nH]c2ccsc2c1=O` (centres undefined) the figure was 10.3% (inactive); with `Nc1ccc(C(=O)OCC(=O)NC2CCS(=O)(=O)C2)cc1[N+](=O)[O-]` (centres undefined), 3.77% (inactive); with `NNC(=O)c1oc2nc(-c3ccccc3)cc(-c3ccco3)c2c1N`, -41.2% (inactive).
On to `COc1ccc(/C=N/NC(=O)c2ccccc2)cc1OS(=O)(=O)c1ccccc1`, for which the inhibition is 7.47% (inactive).
Consider `Cc1cccc(NC(=O)c2cccc(C(F)(F)F)c2)c1`, for which the inhibition was 2.04% (inactive).
With `C/C(=N\OC(=O)c1ccccc1)c1c(C)nc2cc(C)ccn12` the figure was 15.7% (inactive); with `FC(F)(F)c1cc(-c2ccco2)nc(NCc2ccc(Cl)cc2)n1`, 81.4% (active); with `Cc1cc(N)n(-c2ccc(S(=O)(=O)N3CCCC3)cc2[N+](=O)[O-])n1`, 7.68% (inactive).
For the compound `CSC1=N/C(=C\c2ccc3c(c2)OCO3)C(=O)S1`, the inhibition is 79.4% (active).
With `COC(=O)c1sccc1NC(=O)CC1C(=O)NCCN1C(=O)Nc1ccc(F)cc1F` (centres undefined) the figure was 12.3% (inactive); with `CC(NC(=S)NNS(=O)(=O)c1ccc(C(C)(C)C)cc1)c1ccccc1` (centres undefined), 51.7% (inactive).

The values above are taken from PubChem BioAssay AID2732 (Emory University Molecular Libraries Screening Center, 2010).
